According to PubChem BioAssay:

Target: Torsin-1A-interacting protein 2 (Homo sapiens) (UniProt Q8NFQ8)
Assay: LULL1 binders on small-molecule microarray, primary screen, cell lysate, human LULL1 lysate, 635/667 nm fluorescence (AID 1092);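 also: probe is lysate of COS7 cells overexpressing human LULL1; score merges per-feature 667 nm fluorescence with signal-to-noise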
Settings: hLULL1 lysate binding, 635 nm fluorescence, higher = more signal

Sequence of Torsin-1A-interacting protein 2 (Homo sapiens) (Q8NFQ8 whole entry, looked up): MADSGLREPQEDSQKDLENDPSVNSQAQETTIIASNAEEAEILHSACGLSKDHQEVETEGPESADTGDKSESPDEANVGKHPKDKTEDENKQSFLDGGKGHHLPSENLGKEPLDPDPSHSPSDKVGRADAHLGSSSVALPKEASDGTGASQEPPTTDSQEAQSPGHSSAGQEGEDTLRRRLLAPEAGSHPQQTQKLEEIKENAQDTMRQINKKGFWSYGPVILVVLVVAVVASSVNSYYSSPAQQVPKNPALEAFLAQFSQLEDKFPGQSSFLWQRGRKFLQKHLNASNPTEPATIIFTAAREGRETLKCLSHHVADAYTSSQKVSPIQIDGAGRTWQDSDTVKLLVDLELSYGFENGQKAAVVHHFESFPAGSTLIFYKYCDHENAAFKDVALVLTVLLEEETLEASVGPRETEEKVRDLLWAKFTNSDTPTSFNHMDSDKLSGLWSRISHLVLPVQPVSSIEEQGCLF

| SMILES | composite z-score |
| --- | --- |
| C=CCC(OC(C)=O)[C@@H]1[C@@H](N(Cc2ccc(-c3ccccc3)cc2)C(=O)c2ccc(-c3ccccc3)cc2)c2cc(OCCCO)ccc2N1C(=O)c1ccc2ccccc2c1 (stereo not given in full) | 1.17 |
| CCOC(=O)C[C@H]1[C@H](OC(=O)c2cc3ccccc3oc2=O)[C@@H](NC(=O)c2ccc3ccccc3n2)c2cc(OCCCO)ccc2N1C(=O)Cc1ccc(OC)cc1 | 1.33 |
| Cc1ccc(S[C@]2(C(=O)NCC(F)(F)F)CC(=O)N(Cc3cc(C(F)(F)F)cc(C(F)(F)F)c3)[C@@H]2c2ccc(CO)cc2)cc1 | 1.79 |
| COC(=O)[C@@]1(Cc2ccc(OC)cc2)[C@H]2c3cc(C(=O)N4CCCC4)n(CCc4c[nH]c5ccc(O)cc45)c3C[C@H]2CN1C(=O)c1ccccc1 | 3.16 |
| NC(=O)[C@@]1(Cc2ccccc2)COC(c2ccc(OCCCO)cc2)=N1 | 3.05 |
| COCCOC(=O)N1C(=O)[C@@]2(c3cc(C#CCCO)ccc31)[C@H](C(=O)Nc1nc3ccccc3s1)[C@H]1C(=O)O[C@H](c3ccccc3)[C@H](c3ccccc3)N1[C@@H]2c1ccc(O)cc1 | 2.79 |
| COc1ccc([Si](C)(C)[C@@H]2[C@@H](CCO)O[C@]3(C(=O)N(Cc4ccccc4)c4ccc(N5CCOC5=O)cc43)[C@H]2C)cc1 | 1.78 |
| C=C(/C(=C/C[C@H](OC(C)=O)c1ccc(CO)o1)c1cnc2ccccc2c1)C(C)C | 2.64 |
| COC(=O)[C@@]1(Cc2ccccc2)[C@H]2c3cc(C(=O)N4CCCC4)n(CCc4ccccn4)c3C[C@H]2CN1C(=O)c1ccccc1 | 3.93 |
| COCC(=C=CC[C@H](O)c1ccc(OCCO)cc1)CCO | 2.42 |
